Compounds with a hit are over-represented: about 32% of the library has one in this group of screens.
PostGolgi yeast: growth inhibition of a yeast mutant, post-Golgi transport screen. post-Golgi transport phenotypic cell assay. inhibition, % at 10 µM. hit rate 0.9% among 98,000. AID 739;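 note: yeast cells grown in 1536-well plates; yeast grown about 18 h at 30C before absorbance read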
CYP2C9 activ: increases human cytochrome P450 2C9 activity; hit rate 1.4% among 96,000; P11712; recombinant CYP2C9, luciferin-H conversion, luminescence; hits give high values; factor 1 = untreated enzyme, 0 = blocked; activation factor at 5 µM;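 active = activation factor of 2 or more for CYP2C9 at a 5 µM dose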
PostGolgi ctrl: inhibits growth of the yeast control strain | efflux-deficient yeast background strain, growth absorbance A615, 16 h | inhibition, % at 10 µM | hit rate 5% among 98,000 | AID 738
CYP2C9 inh: human CYP2C9 inhibition; CYP2C9 Supersomes, luciferin-H conversion, luminescence; inhibition, % at 5 µM; hit rate 20% among 96,000;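 active = blocking of liver enzyme CYP2C9 beyond about 50% at 5 µM, limit read from the data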
CYP2C19 inh: human CYP2C19 inhibition | CYP2C19 Supersomes, luciferin-H EGE luminescence, 30 min | inhibition, % at 5 µM | hit rate 21% among 96,000 | AID 778;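 active = CYP2C19 inhibition above a set limit at 5 µM in the primary screen, cut at about 50% in these data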
Target sequence (P33261 whole entry, looked up): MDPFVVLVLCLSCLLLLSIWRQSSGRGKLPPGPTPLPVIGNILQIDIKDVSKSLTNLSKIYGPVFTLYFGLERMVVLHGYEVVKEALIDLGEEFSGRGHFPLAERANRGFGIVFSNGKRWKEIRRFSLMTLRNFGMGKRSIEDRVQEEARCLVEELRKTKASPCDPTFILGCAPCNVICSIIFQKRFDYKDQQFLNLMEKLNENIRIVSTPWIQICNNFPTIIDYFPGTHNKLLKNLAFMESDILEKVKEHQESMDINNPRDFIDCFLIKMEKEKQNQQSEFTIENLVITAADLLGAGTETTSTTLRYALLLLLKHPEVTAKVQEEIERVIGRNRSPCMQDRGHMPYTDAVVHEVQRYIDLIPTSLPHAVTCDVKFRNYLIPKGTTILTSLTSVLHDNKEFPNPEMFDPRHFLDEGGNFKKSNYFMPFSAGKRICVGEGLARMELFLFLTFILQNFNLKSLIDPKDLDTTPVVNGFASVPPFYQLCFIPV
CYP2C19 act: increases human CYP2C19 enzyme activity. recombinant CYP2C19, luciferin-H EGE luminescence; hits give high values; 0 = fully inhibited enzyme, 1 = untreated enzyme. activation factor at 5 µM. 96,000 tested, under 10 active. P33261;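 active = activation factor of at least 2 at 5 µM in the primary screen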
Numbers stand for hits; - = inactive; . = not tested or not shown. Cut-off read from the data, not from the text of the source, unless noted: active = inhibition above about 30%; inactive = the rest.

SMILES	PostGolgi yeast	CYP2C9 activ	PostGolgi ctrl	CYP2C9 inh	CYP2C19 inh	CYP2C19 act
CCOC(=O)c1c(C)nc(C)c(C(=O)OCC)c1-c1ccccc1	-	.	-	.	.	.
CC(C)N1C(=S)SC(C)(C)C1NO (stereo unspecified)	-	-	-	-	-	-
CC1CCN(C(=O)C2CCN(S(=O)(=O)c3cnc[nH]3)CC2)CC1	-	-	-	-	-	-
CC(C)COc1ccc(CNC(=S)NCc2ccccc2)cc1	-	-	-	-	-	-
CC1CCN(C(=O)c2ccc3c(c2)OCCO3)CC1	-	-	-	-	-	-
CCN1C(=O)C(C)S/C1=N\S(=O)(=O)c1ccc(Cl)s1 (stereo unspecified)	-	-	-	-	70	-
CSCc1cc(N2CCOCC2)nc(SCc2ccc(Cl)c(Cl)c2)n1	-	-	-	-	53	-
CCOC(=O)C1CCCN(Cc2cccs2)C1 (stereo unspecified)	-	-	-	-	88	-
O=C(Oc1ccc(Cl)c2cccnc12)N1CCOCC1	-	-	-	-	-	-
COc1ccc(CNc2n[nH]c(NCc3ccc(OC)c(OC)c3)n2)cc1OC	-	-	-	-	-	-
O=C(c1cc2sccc2n1Cc1ccccc1)N1CCN(c2nc3ccccc3s2)CC1	-	-	41	53	-	-
Cc1cccc(Nc2nn3c(=O)c4ccccc4nc3s2)c1	-	-	-	-	-	-
COc1cc(/C=C/c2c([N+](=O)[O-])c(=O)n(C)c(=O)n2C)cc(OC)c1OC	-	-	-	-	-	-
CC(C)CCOCC(=O)Nc1cccc(C(=O)O)c1	-	-	-	-	-	-
CCOC(=O)C1=C(N)Oc2cc(C)n(CCc3ccc(OC)c(OC)c3)c(=O)c2C1c1cccnc1 (stereo unspecified)	-	-	-	-	-	-
O=C1C2C3C=CC(C3)C2C(=O)N1c1ccc2c(c1)OCO2 (stereo unspecified)	-	-	-	-	-	-
O=C(CSc1nc2nc[nH]c2c(=O)[nH]1)NC1CCCCC1	-	-	-	-	-	-
O=C(Nc1ccn(C2CC(OC(=O)c3ccccc3)C(CO)O2)c(=O)n1)c1ccccc1 (stereo unspecified)	-	-	-	-	-	-
CC1(C)Oc2ccc3ccc(=O)oc3c2-c2cn[nH]c21	-	-	-	-	-	-
CC(C)CN(CC(C)C)C(=O)C12CCC(C)(C(=O)C1)C2(C)C (stereo unspecified)	-	-	-	-	-	-
O=C(CN1CCOCC1)Nc1cccc(Cl)c1Cl	-	-	-	-	78	-
CC(C)OCCCN1CN(S(=O)(=O)c2ccc(Cl)cc2)c2nc3ccccc3nc21	-	-	-	-	-	-
COc1ccc(Cn2c(-c3ccco3)nc3oc4ccccc4c(=O)c3c2=O)cc1	-	-	-	-	-	-
O=C(c1cccc(F)c1)N1CCN(c2cccc(C(F)(F)F)c2)CC1	-	-	-	81.3	88.1	-
COC(=O)CC1COc2ccccc2N1C(=O)c1ccc(C(C)(C)C)cc1 (stereo unspecified)	-	-	-	77	-	-
SMILES	PostGolgi yeast	CYP2C9 activ	PostGolgi ctrl	CYP2C9 inh	CYP2C19 inh	CYP2C19 act
COc1ccc(/C=C(/NC(C)=O)C(=O)O)cc1	-	-	-	-	-	-
Cc1ccc(S(=O)(=O)N(CCCN2CCCC2=O)Cc2cc3c(C)ccc(C)c3[nH]c2=O)cc1	-	-	-	63	-	-
Cc1ccc2c(c1)nnn2C1CCN(CC(=O)Nc2ccccc2N2CCOCC2)CC1	-	-	-	74.7	71.2	-
CC(=O)Nc1cccc(NC(=O)c2sc3ncn(CC(=O)N4CCCCC4)c(=O)c3c2C)c1	-	-	-	80	79	-
O=C(NCC1CCCO1)c1ccc2c(c1)OCO2 (stereo unspecified)	-	-	-	-	-	-
O=[N+]([O-])c1ccc2c(c1)C(N1CCOCC1)/C(=C/COc1ccc(Cl)cc1Cl)O2 (stereo unspecified)	-	-	-	77	-	-
O=C(NCCOC(=O)c1ccccc1C(=O)OCCNC(=O)c1cccnc1)c1cccnc1	-	-	-	68	96	-
O=C(c1cnc2n(c1=O)CCS2)N1CCN(C(c2ccccc2)c2ccc(Cl)cc2)CC1 (stereo unspecified)	-	-	-	-	62	-
Cc1cc(NC(=O)CSc2ccc3nnc(-c4cccnc4)n3n2)no1	-	-	-	-	-	-
O=C(NCc1cccnc1)c1nnc(Cc2ccc(F)cc2)o1	-	-	40	-	78	-
O=C(OCC(=O)N(C1CCCCC1)C1CCCCC1)c1cnccn1	-	-	-	-	54	-
COc1ccc(NC(C)=O)cc1NC(C)C(=O)Nc1cccc2ccccc12 (stereo unspecified)	-	-	-	82.0	66.7	-

Source: PubChem BioAssay (several laboratories)
